In PubChem BioAssay (NCATS):
Inconclusive results are not listed. A call without a number means that no potency is given here. Active and inactive are the calls of the source. Calls follow the shape of the dose curve; as a rule, active = well fitted inhibition curve with a large enough effect; inconclusive = small, poorly fitted or top-dose-only effect; inactive = flat fitted curve, though single readings scatter.

Experiments:
Assay in all cases: qHTS profiling for inhibitors of Plasmodium falciparum proliferation (AID 504749); also: nearly all actives have a fitted effect of over 60% in size
Conditions in all cases: P. falciparum in erythrocytes, SYBR Green DNA, 72 h; series mostly up to 28.7 µM
CP305 = test system: CP305
How it was run: (§1)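 SYBR Green fluorescence (ex 485 nm, em 535 nm) reports parasite DNA after 72 h compound exposure of infected red cells at 0.3% parasitemia, 2.5% hematocrit; signal normalized to 0.29 uM artemisinin and vehicle wells.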

CP315 = test system: CP315
How it was run: as §1

CP325 = test system: CP325
How it was run: as §1

CP329 = test system: CP329
How it was run: as §1

CP335 = test system: CP335
How it was run: as §1

DFO2036 = test system: DFO2036
How it was run: as §1

DIV14 = test system: DIV14
How it was run: as §1

DIV17 = test system: DIV17
How it was run: as §1

DIV30 = test system: DIV30
How it was run: as §1

Dd2 = test system: Dd2
How it was run: as §1
Potency is read from the fitted curve at half-maximal effect.

Compound	Potency (CP305)	Potency (CP315)	Potency (CP325)	Potency (CP329)	Potency (CP335)	Potency (DFO2036)	Potency (DIV14)	Potency (DIV17)	Potency (DIV30)	Potency (Dd2)
CN(CCO)CC(O)Cn1cnc2c1c(=O)n(C)c(=O)n2C (configuration not stated) (tested in a mixture with another compound)	inactive	inactive	inactive	inactive	inactive	inactive	inactive	inactive	inactive	inactive
CC1=CCC2CC1C2(C)C (configuration not stated)	inactive	inactive	inactive	inactive	inactive	inactive	inactive	inactive	inactive	inactive
NC(=O)Oc1ccc(Cc2ccccc2)cc1	inactive	inactive	inactive	inactive	inactive	inactive	inactive	inactive	inactive	inactive
O=C(O)Cc1cc(I)c(Oc2ccc(O)c(I)c2)c(I)c1	inactive	inactive	inactive	inactive	inactive	inactive	inactive	inactive	inactive	inactive
CCCCC/C=C\C/C=C\C/C=C\CCCCC(=O)O	inactive	inactive	inactive	inactive	inactive	inactive	inactive	inactive	inactive	inactive
CCCCC[C@H](O)/C=C/[C@@H]1[C@H]2C/C(=C/CCCC(=O)O)O[C@H]2C[C@H]1O	inactive	inactive	inactive	inactive	inactive	inactive	inactive	inactive	inactive	inactive
NCCN	inactive	inactive	inactive	inactive	inactive	inactive	inactive	inactive	inactive	inactive
CN1CCC(OC(=O)C(Oc2ccc(Cl)cc2)Oc2ccc(Cl)cc2)CC1	inactive	inactive	inactive	inactive	inactive	inactive	inactive	inactive	inactive	inactive
CC(C)(CO)[C@@H](O)C(=O)NCCC(=O)NCCSSCCNC(=O)CCNC(=O)[C@H](O)C(C)(C)CO	inactive	inactive	inactive	inactive	inactive	inactive	inactive	inactive	inactive	inactive
C[C@]12CC[C@@H]3c4ccc(OC(=O)c5ccccc5)cc4CC[C@H]3[C@@H]1CC[C@@H]2O	inactive	inactive	inactive	inactive	12 µM (active)	inactive	inactive	inactive	inactive	
CC/C=C\C/C=C\C/C=C\C/C=C\C/C=C\C/C=C\CCC(=O)O	inactive	inactive	inactive	inactive	inactive	inactive	inactive	inactive	inactive	inactive
Cc1cc(C)c(NC(=O)C[C@H](CC(=O)O)c2cccc3ccccc23)c(C(=O)N2CCC3(CCCC3)CC2)c1	inactive	inactive	inactive	inactive	inactive	inactive	inactive	inactive	inactive	
Cc1cc(-c2ccc(N=Nc3ccc4c(S(=O)(=O)O)cc(S(=O)(=O)O)c(N)c4c3O)c(C)c2)ccc1N=Nc1ccc2c(S(=O)(=O)O)cc(S(=O)(=O)O)c(N)c2c1O	inactive	inactive	inactive	inactive	inactive	inactive	inactive	inactive	inactive	inactive
COC(=O)CC[C@H](N)C(=O)O	inactive	inactive	inactive	inactive	inactive	inactive	inactive	inactive	inactive	inactive
FC(F)(F)C(F)(F)C(F)(F)C(F)(F)C(F)(F)C(F)(F)F	inactive	inactive	inactive	inactive	inactive	inactive	inactive	inactive	inactive	inactive
O=[n+]1ccn([O-])c2ccccc21	inactive	inactive	inactive	inactive	inactive	inactive	inactive	inactive	inactive	inactive
Cc1nc(NS(=O)(=O)c2ccc(N)cc2)nc(C)c1Br	inactive	inactive	inactive	inactive	inactive	inactive	inactive	inactive	inactive	inactive
CCN(CC)C(=S)S	inactive	inactive	inactive	inactive	inactive	inactive	inactive	inactive	inactive	inactive
O=C(NNCS(=O)(=O)O)c1ccncc1	inactive	inactive	inactive	inactive	inactive	inactive	inactive	inactive	inactive	inactive
N[C@H](CC(=O)O)C(=O)O	inactive	inactive	inactive	inactive	inactive	inactive	inactive	inactive	inactive	inactive
CCOc1ccc(S(=O)(=O)O)c2cccnc12	inactive	inactive	inactive	inactive	inactive	inactive	inactive	inactive	inactive	inactive
[O-][N+](=Nc1ccccc1)c1ccccc1	inactive	inactive	inactive	inactive	inactive	inactive	inactive	inactive	inactive	inactive
O=P(O)(O)OP(=O)(O)OP(=O)(O)O	inactive	inactive	inactive	inactive	inactive	inactive	inactive	inactive	inactive	inactive

Compound	Potency (CP305)	Potency (CP315)	Potency (CP325)	Potency (CP329)	Potency (CP335)	Potency (DFO2036)	Potency (DIV14)	Potency (DIV17)	Potency (DIV30)	Potency (Dd2)
OB(O)O	inactive	inactive	inactive	inactive	inactive	inactive	inactive	inactive	inactive	inactive
COc1cc2c(cc1OC)[C@@H](Cc1cc(OC)c(OC)c(OC)c1)[N+](C)(CCCOC(=O)CC/C=C/CCC(=O)OCCC[N+]1(C)CCc3cc(OC)c(OC)cc3[C@H]1Cc1cc(OC)c(OC)c(OC)c1)CC2 (some centres not stated)	inactive	inactive	inactive	inactive	inactive	inactive	inactive	inactive	inactive	inactive
F[Si-2](F)(F)(F)(F)F	inactive	inactive	inactive	inactive	inactive	inactive	inactive	inactive	inactive	inactive
NC(=O)C1c2ccccc2CCc2ccccc21	inactive	inactive	inactive	inactive	inactive	inactive	inactive	inactive	inactive	inactive
CCCCCCOC(=O)c1cccnc1	inactive	inactive	inactive	inactive	inactive	inactive	inactive	inactive	inactive	inactive
OC[C@H]1O[C@@](CO)(O[C@H]2O[C@H](CO)[C@@H](O)[C@H](O)[C@H]2O)[C@@H](O)[C@@H]1O	inactive	inactive	inactive	inactive	inactive	inactive	inactive	inactive	inactive	inactive
NC(=S)N=Nc1ccc(NN=C(N)N)cc1	7.57 µM (active)	8.49 µM (active)	10.7 µM (active)	7.57 µM (active)	8.49 µM (active)	5.01 µM (active)	6.01 µM (active)	7.57 µM (active)	9.53 µM (active)	2.51 µM (active)
c1ccc2ccccc2c1	inactive	inactive	inactive	inactive	inactive	inactive	inactive	inactive	inactive	inactive
O=P(O)(O)OC[C@H]1O[C@](O)(COP(=O)(O)O)[C@@H](O)[C@@H]1O	inactive	inactive	inactive	inactive	inactive	inactive	inactive	inactive	inactive	inactive
CC(C)(C)CC(C)(C)c1cc(Cc2cc(C(C)(C)CC(C)(C)C)cc(-n3nc4ccccc4n3)c2O)c(O)c(-n2nc3ccccc3n2)c1	inactive	inactive	inactive	inactive	inactive	inactive	inactive	inactive	inactive	inactive
CN(C)C(=O)CCSC(SCCC(=O)O)c1cccc(/C=C/c2ccc3ccc(Cl)cc3n2)c1 (configuration not stated)	inactive	inactive	inactive	inactive						
O=P(O)(O)O	inactive	inactive	inactive	inactive	inactive	inactive	inactive	inactive	inactive	inactive
CC(=O)NCCCS(=O)(=O)O	inactive	inactive	inactive	inactive	inactive	inactive	inactive	inactive	inactive	inactive
Cc1ccc(S(=O)(=O)NCl)cc1	inactive	inactive	inactive	inactive	inactive	inactive	inactive	inactive	inactive	inactive
CC(=O)Nc1c(I)c(C(=O)O)c(I)c(N(C)C(C)=O)c1I	inactive	inactive	inactive	inactive	inactive	inactive	inactive	inactive	inactive	inactive
CS(=O)(=O)OCC(O)C(O)COS(C)(=O)=O (configuration not stated)	inactive	inactive	inactive	inactive	inactive	inactive	inactive	inactive	inactive	inactive
c1ccc2c(c1)OCC(CN1CCCCC1)O2 (configuration not stated)	inactive	inactive	inactive	inactive	inactive	inactive	inactive	inactive	inactive	inactive
CC(C)[C@H](N)C(=O)OCC(CO)OCn1cnc2c(=O)[nH]c(N)nc21 (some centres not stated)	inactive	inactive	inactive	inactive	inactive	inactive	inactive	inactive	inactive	inactive
CCCCCCCCCCCCCCCCCC[N+](C)(C)CCC[Si](OC)(OC)OC	inactive	inactive	inactive	inactive	inactive	inactive	inactive	inactive	inactive	inactive
CN(C)C=Nc1c(I)cc(I)c(CCC(=O)O)c1I	inactive	inactive	inactive	inactive	inactive	inactive	inactive	inactive	inactive	inactive
CC1CC(O)CC(C)(C)C1 (configuration not stated)	inactive	inactive	inactive	inactive	inactive	inactive	inactive	inactive	inactive	inactive
O=C(NNCNNC(=O)c1ccncc1)c1ccncc1	inactive	inactive	inactive	inactive	inactive	inactive	inactive	inactive	inactive	inactive
